# Mac1 fbg enh = enhancers of CD11b/CD18 adhesion to fibrinogen, primary screen, K562 cells, luminescence | hit rate 0.07% among 93,000 | ATPlite luminescence | Integrin beta-2 (Homo sapiens) + Integrin alpha-M (Homo sapiens), P05107+P11215 | activation, % at 10 µM;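 active = 10 µM primary screen giving 50% or more activity, confirmed by 40% or more on retest at that dose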
# Target sequence (P05107 whole entry, looked up, other chains not shown): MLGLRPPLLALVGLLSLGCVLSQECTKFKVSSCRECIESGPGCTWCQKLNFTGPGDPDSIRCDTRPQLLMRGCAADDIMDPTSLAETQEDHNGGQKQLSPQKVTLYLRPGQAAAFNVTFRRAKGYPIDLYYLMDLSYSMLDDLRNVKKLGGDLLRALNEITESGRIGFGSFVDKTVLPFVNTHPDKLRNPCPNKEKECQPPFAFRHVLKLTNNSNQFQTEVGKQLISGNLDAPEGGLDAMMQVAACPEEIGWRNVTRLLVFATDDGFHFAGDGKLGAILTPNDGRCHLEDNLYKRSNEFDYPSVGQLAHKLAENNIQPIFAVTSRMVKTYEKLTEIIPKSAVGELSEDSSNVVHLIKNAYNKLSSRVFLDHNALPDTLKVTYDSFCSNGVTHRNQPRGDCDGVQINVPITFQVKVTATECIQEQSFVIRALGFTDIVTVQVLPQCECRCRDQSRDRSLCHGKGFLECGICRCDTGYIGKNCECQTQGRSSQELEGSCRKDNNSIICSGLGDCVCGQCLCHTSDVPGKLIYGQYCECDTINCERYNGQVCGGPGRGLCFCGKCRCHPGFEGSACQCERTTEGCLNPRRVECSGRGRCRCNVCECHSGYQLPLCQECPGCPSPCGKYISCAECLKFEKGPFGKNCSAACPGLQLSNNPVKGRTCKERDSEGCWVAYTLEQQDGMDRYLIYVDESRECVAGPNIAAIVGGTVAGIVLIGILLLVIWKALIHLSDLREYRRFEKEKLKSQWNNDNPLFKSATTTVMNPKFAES
# PTK2B oligo ant = antagonists of Pyk2 self-association, primary screen, Q293 cells, FERM NanoBiT luminescence, HTS; Protein-tyrosine kinase 2-beta (Homo sapiens), Q14289; active compounds read low; z-score (the deposit names both 25 µM and 10 µM); hit rate 0.83% among 99,000; AID 1347419, 2020;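 active = Z-score of -3 or lower, scaled per plate to the spread of control and sample wells; inactive = z-score above -3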;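 also: negative z-score means lost luminescence so less FERM oligomerization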
# CD11b adhes inh = inhibitors of CD11b/CD18 adhesion to fibrinogen, primary screen, K562 cells, luminescence; ATPlite luminescence; Mn2+ added to activate the integrin; AID 1497, 2009; hit rate 0.54% among 93,000; inhibition, % at 10 µM;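 active = primary inhibition of 50% or more at 10 µM, then 40% or more on retest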
# E coli RNAP = E. coli RNAP inhibitors, biochemical. E. coli RNA polymerase, fluorescence transcription assay. DNA-directed RNA polymerase subunit beta (Escherichia coli (strain K12)), P0A8V2. inhibition, %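 (tested at 10 µM)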. hit rate 0.2% among 62,000; in the data active = inhibition above about 20%;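 also: 0% = enzyme without compound and 100% = no enzyme blank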
# Cav3 T inh = Cav3.2 calcium influx blockers – cell-based, Fluo-4 calcium fluorescence, FDSS, MLSMR library, primary screen; Cav3.2-expressing cells; active compounds read low; B-score at 10 µM; hit rate 4% among 100,000; AID 449739, 2010;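 active = single-dose well whose peak fluorescence ratio is a statistical outlier from its plate by either plate-standardised score or position-corrected B-score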
# Starred values were filed as active, the others as inactive; x = no result given. Rows were chosen to be rich in hits. Some 4.2% of all compounds tested hit in one or more screens of this group.
SMILES,Mac1 fbg enh,PTK2B oligo ant,CD11b adhes inh,E coli RNAP,Cav3 T inh
O=C(c1ccc2c(c1)OCO2)N1CCN=C1SCc1ccccc1,7,x,4,-3,-5.4*
N#Cc1c(N2CCN(C(=O)c3ccccc3)CC2)nc(-c2ccccc2)c2c1CCCC2,-6,-2.4,13,x,-4.9*
COc1ccc(CN2CC[C@H]3C=CC[C@@H](C(=O)Nc4ccc(Cl)c(C(F)(F)F)c4)[C@H]3C2=O)cc1OC,x,x,x,x,-2.7
O=C(NCc1ccc(F)cc1)c1cc2sccc2n1Cc1ccc(F)cc1,x,x,x,x,-2.5
O=C(NC1CC1)c1cccc(Nc2ccc(-c3ccc4c(c3)OCCO4)nn2)c1,0,-3.4*,24,5,-0.67
CN1C(=O)CC(N2CCN(c3ccc(Cl)c(Cl)c3)CC2)C1=O (configuration not stated),1,0.05,-12,x,-0.1
CC1(C(=O)NC(=S)NNC(=O)c2ccncc2)CCCCC1,-4,x,20,x,x
COC(=O)c1sc(NC(=O)CCCn2nc([N+](=O)[O-])cc2C)c(C(=O)OC)c1C,x,0.1,x,x,x
C=CCn1c2ccccc2c2nnc(SCCCn3c(=O)[nH]c4ccccc43)nc21,-2,-3.9*,34,3,-3
CCN(CC)S(=O)(=O)c1ccc2oc(Nc3ccc4c(c3)OCCO4)nc2c1,-4,-3.5*,6,x,-0.2
CC(O)CNc1nc2ccccc2n1-c1ncnc2sc3c(c12)CCC3 (configuration not stated),-5,0.48,42,11,-6.4*
Cc1cccc(/C(N)=N/OC(=O)N2c3ccccc3Sc3ccccc32)c1,-1,0.72,3,x,-4.9*
Cc1cc(N2C(=O)C(=O)/C(=C(/O)c3ccc(F)cc3)C2c2ccc(Cl)cc2)no1 (configuration not stated),2,-1.5,-8,3,-6.2*
CCN(CC)C(=O)C1CCCN(c2ccc([N+](=O)[O-])cc2/C=N/NC(=O)c2cccc([N+](=O)[O-])c2)C1 (configuration not stated),x,-0.28,x,x,x
COC(=O)C1=C(C)OC(N)=C(C#N)C1c1c(C)nn(-c2ccccc2)c1Cl (configuration not stated),6,-1.9,-32,-12,-5.1*
COc1ccc(S(=O)(=O)N(CC(=O)NC2CC2)c2ccc(C)cc2)cc1OC,1,0.49,-4,9,-0.35
CCN(CC)S(=O)(=O)c1cc(C(=O)Nc2cc(Cl)ccc2N2CCN(C)CC2)ccc1Cl,-2,-0.29,3,x,-7.6*
O=C(O)C(Cc1ccccc1)N1Cc2ccccc2C1=O (configuration not stated),9,0.24,-20,x,0.32
Cc1cccc(-n2nc3c(c2NC(=O)c2ccc(S(=O)(=O)N4CCOCC4)cc2)CSC3)c1C,0,1.4,15,4,x
O=C(CCSc1ccc(Cl)cc1)N1CCCCCC1,x,-0.01,x,x,-2.6
Cc1ccc(C(C)C)c(OCC(=O)c2c(O)c3ccccc3oc2=O)c1,x,0.4,x,x,-7.6*
Nc1nonc1C(=O)NCCNCc1ccccc1OCc1ccccc1F,-1,0.71,18,x,-6.1*
CCCCn1c(NC(=O)c2ccc(F)cc2)c(C#N)c2nc3ccccc3nc21,x,x,x,0,x
Cc1nn(Cc2ccc(Cl)c(Cl)c2)c(C)c1NC(=O)c1sc2ccccc2c1Cl,4,-0.12,67,x,-8.1*
O=C(Cn1[nH]c(=O)c2ccccc2c1=O)OCC(=O)N(Cc1ccccc1)Cc1ccccc1,0,0.82,-18,x,-4.4*
SMILES,Mac1 fbg enh,PTK2B oligo ant,CD11b adhes inh,E coli RNAP,Cav3 T inh
COc1cc2c(cc1NC(=O)C(c1ccccc1)c1ccccc1)CCCC2,-6,-1.6,4,x,-6*
CC(C)(C)Cc1nc2ccccc2n1CCc1ccccc1,-7,-0.52,3,x,-4.3*
COC(=O)c1c(NC(=O)C2(C)Cc3ccccc3C(=O)O2)sc2c1CCCC2 (configuration not stated),-3,-2.2,16,x,-0.31
CC1CCCC(C)N1C(=O)c1cccc2c1-c1ccccc1/C2=N/O (configuration not stated),x,-3.3*,x,x,-6.4*
CC(=O)N1CCc2cc(S(=O)(=O)NC(CC(C)C)C(=O)Nc3ccc4c(c3)OCCO4)ccc21 (configuration not stated),0,-0.35,-18,2,-0.041
COc1cccc(-c2nc(CS(=O)(=O)CC(=O)NCCC(C)C)c(C)o2)c1,x,x,x,10,-3.1
O=C1CCCC2=C1C(c1ccco1)Nc1ccc(C(=O)c3ccccc3)cc1N2 (configuration not stated),-2,-0.87,14,9,-3.6*
O=C(CSc1nncs1)N1c2ccccc2Sc2ccccc21,-3,-0.83,1,5,0.4
CC(C)C(C(=O)NCc1ccco1)N(C(=O)CNS(=O)(=O)c1ccc(Cl)cc1)C1CCCC1 (configuration not stated),-2,0.17,10,8,-7.3*
Cc1nnc(N2C(=O)C(O)=C(C(=O)c3ccco3)C2c2ccc(C(C)(C)C)cc2)s1 (configuration not stated),x,-0.97,x,x,-3.7*
O=C(NC(NNc1ccc([N+](=O)[O-])cc1)(C(F)(F)F)C(F)(F)F)c1ccccc1Cl,-4,0.84,22,x,-8.5*
O=C(NCc1ccncc1)C1CCCCC1,-4,0.33,61,x,-0.33
CCOC(=O)C(C(=O)NCc1cccc(OC)c1)c1ncc(C(F)(F)F)cc1Cl (configuration not stated),0,-0.04,-23,x,-0.029
CCN(c1ccc(NC(=O)CN2C(=O)NC3(CCOc4ccccc43)C2=O)cc1)C(C)C (configuration not stated),1,-1.2,-11,x,-2.3
C[C@H]1C=C(C(=O)NC2CC2)O[C@@H](OCc2ccc(CO)cc2)C1,x,x,x,x,1.1
Clc1ccc(CCNc2ncnc3nc[nH]c23)cc1,-9,x,60*,12,-0.00083
O=C(Cc1nc2ccccc2[nH]1)N/N=C/c1ccccc1,0,x,-18,x,x
O=C(C1CCC(CNS(=O)(=O)c2cccc3nsnc23)CC1)N1CC=C(c2ccccc2)CC1 (configuration not stated),1,x,20,x,-7.9*
CC(C)(C)C(=O)Nc1nc(=S)ss1,-6,-0.04,66*,x,-5*
Cc1cc(SCC(=O)N(C)CC(=O)Nc2ccc(F)cc2)nc2ccccc12,0,x,13,x,x
Cc1ccc(C(C#N)c2ccc(C(=O)c3ccc(F)cc3)cc2)cc1 (configuration not stated),-6,-1.9,95,x,0.01
Cc1cc2ccccc2c(=O)n1CC(=O)NCC(=O)N1CCCC(C)C1 (configuration not stated),1,-0.57,-36,x,0.87
Cc1ccc(S(=O)(=O)NCCSc2nnnn2-c2ccccc2)cc1,x,-0.11,x,x,-2.6
Cc1ccc(S(=O)(=O)Nc2ccc3nc(C)sc3c2)cc1,-8,1.5,47,x,-1.4
Cc1ccc(C(=O)CC2(O)C(=O)N(Cc3ccc4c(c3)OCO4)c3ccccc32)cc1 (configuration not stated),-4,0.2,6,4,-7.5*
O=C(NCCC1=CCCCC1)c1ccc(Cl)c(S(=O)(=O)N2CCOCC2)c1,9,0.44,11,2,-0.0027
